{"source": "ChEMBL document CHEMBL3433997", "about": "“St. Jude Leishmania screening dataset” (2016)"}
{"molecular_target": "Solute carrier family 2, facilitated glucose transporter member 1 (Homo sapiens) (UniProt P11166)", "sequence (P11166 whole entry)": "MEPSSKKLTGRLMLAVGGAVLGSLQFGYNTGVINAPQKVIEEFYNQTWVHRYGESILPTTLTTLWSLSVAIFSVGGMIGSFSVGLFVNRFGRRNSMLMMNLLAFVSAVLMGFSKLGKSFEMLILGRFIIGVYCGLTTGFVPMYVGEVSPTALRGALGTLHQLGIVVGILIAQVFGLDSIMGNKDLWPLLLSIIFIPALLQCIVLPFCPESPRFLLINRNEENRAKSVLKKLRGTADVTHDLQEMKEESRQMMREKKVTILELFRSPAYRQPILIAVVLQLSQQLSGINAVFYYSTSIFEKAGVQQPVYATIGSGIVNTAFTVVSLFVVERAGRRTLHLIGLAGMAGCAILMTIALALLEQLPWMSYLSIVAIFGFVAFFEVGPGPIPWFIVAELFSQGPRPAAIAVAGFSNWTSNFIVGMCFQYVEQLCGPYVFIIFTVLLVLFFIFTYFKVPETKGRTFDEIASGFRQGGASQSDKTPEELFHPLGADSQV", "assay": "ST_JUDE_LEISH: Cytotoxicity at 2uM final concentration against transgenic Leishmania Mexicana promastigotes LmGLUT1 that are glucose transport deficient and complemented with the human glucose transporter GLUT1. Activity is measured by DNA content using SYBR green in vitro", "format": "functional", "units": {"inhibition": "%"}}
{"smiles": "Cc1cccc(CN2CCC(CNC(=O)c3cc4c(-c5ccccc5F)nn(C)c4s3)CC2)c1", "inhibition": 4.22}
{"smiles": "CC(CCc1ccc(OCc2ccccc2)cc1)NCC(O)c1ccccc1", "note": "(stereo not given)", "inhibition": -1.32}
{"smiles": "CCc1cc2c(cc1CC)CC(NC[C@@H](O)c1ccc(O)c3[nH]c(=O)ccc13)C2", "inhibition": 1.34}
{"smiles": "CCC[C@@H]([C@@H](CC1CCCCC1)C(=O)N[C@H](C(=O)Nc1nccs1)C(C)(C)SCCOCCOCC)N(O)C=O", "inhibition": 6.4}
{"smiles": "CC(C)CCNc1nc(NCCCc2ccccc2)c2cc(O)ccc2n1", "inhibition": 24.8}
{"smiles": "O=[N+]([O-])c1cccc(-c2nc(-c3ccc(Br)cc3)[nH]c2-c2ccc(Br)cc2)c1", "inhibition": 2.77}
{"smiles": "CC(CC(=O)NCC1(c2ccc(F)cc2Cl)CCOCC1)C(=O)c1ccc(Cl)cc1", "note": "(stereo not given)", "inhibition": 0.34}
{"smiles": "Nc1nc(N)c2c(ccc3c2ccn3Cc2ccc3c(c2)OCO3)n1", "inhibition": 97.8}
{"smiles": "O=C(/C=C/c1ccc(Cl)c(Cl)c1)NCCCCCN1CCC(c2cn[nH]c2-c2ccccc2)CC1", "inhibition": 4.33}
{"smiles": "Nc1c2c(nc3ccc(NC(=O)CCCCCc4ccccc4)cc13)CCCC2", "inhibition": 7.95}
{"smiles": "CCOC(=O)N1CCN(C(=O)Nc2ccc(Cl)cc2)CC1", "inhibition": 1.34}
{"smiles": "O=C(Nc1nc(-c2ccccn2)cs1)c1ccc(S(=O)(=O)N2CCc3ccccc32)cc1", "inhibition": 9.61}
{"smiles": "Cc1noc(C)c1-c1ccc2c(Nc3ccccc3N3CCOCC3)c(C(=O)NCc3ccccc3)cnc2c1", "inhibition": 8.19}
{"smiles": "O=C(/C=C/c1ccc(Cl)c(Cl)c1)NCCCCCCN1CCN(C(=O)Nc2ccc(OC(F)F)cc2)CC1", "inhibition": 5.36}
{"smiles": "COc1ccc(C(=O)NCCCCN2CCC(c3ccc4c(c3OC)CCCC4)CC2)cc1-c1ccc(C(F)(F)F)cc1", "inhibition": -1.89}
